# Screening data from PubChem.
# Rows were chosen to be rich in hits. Some 1.3% of all compounds tested hit in one or more screens of this group.
# TRPML1 ag – activates the human TRPML1 channel; TRPML1-expressing cells, Ca2+ dye fluorescence, FDSS; activation, % (test concentration not listed); 410,000 tested, 0.12% active; in the data active = activation above about 50%; inconclusive = mostly about 30% to 49%; note: 0% is about no effect
#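 TRPML1-DL cells, Tet-induced overnight (~16 h, 37 degrees C), loaded 45-90 min at room temperature with Ca8 no-wash calcium dye plus quencher. FDSS fluorescence: 10 s baseline, compound pin-transfer, 110 s agonist read, then EC80 54-4 (4uM final) and 110 s antagonist read.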
# TRPML1 blocker – blocks the human TRPML1 channel. Q9GZU1. TRPML1-inducible cells, Ca2+ dye fluorescence, FDSS; active compounds read low; inhibition of EC80 agonist-evoked calcium signal. activity change, negative = inhibition, % (test concentration not listed). 390,000 tested, 0.02% active; in the data active = activity change below about -50%; inconclusive = between about -30% and that limit;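 note: stimulus is agonist 54-4 at its EC80 concentration; % is set by controls: 0 for no effect and ±100 for the full control effect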
#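 Tet-induced TRPML1-DL cells loaded with Ca8 no-wash calcium dye were read kinetically on FDSS. Compound addition was followed by EC80 agonist 54-4 (4 uM final); inhibition was read over 110 s.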
# 12-LOX inh – ALOX12 (human) lipoxygenase inhibition. purified 12hLO, xylenol orange hydroperoxide absorbance. Potency, µM (titrated, usually from 108 µM), for inactives: at the top dose activity change, negative = inhibition, hits mostly inhibitors. 580,000 tested, 1.1% active; note: potency is the fitted concentration of half-maximal effect; % is set by controls: 0 for no effect and ±100 for the full control effect
# Target sequence (P18054 whole entry, looked up): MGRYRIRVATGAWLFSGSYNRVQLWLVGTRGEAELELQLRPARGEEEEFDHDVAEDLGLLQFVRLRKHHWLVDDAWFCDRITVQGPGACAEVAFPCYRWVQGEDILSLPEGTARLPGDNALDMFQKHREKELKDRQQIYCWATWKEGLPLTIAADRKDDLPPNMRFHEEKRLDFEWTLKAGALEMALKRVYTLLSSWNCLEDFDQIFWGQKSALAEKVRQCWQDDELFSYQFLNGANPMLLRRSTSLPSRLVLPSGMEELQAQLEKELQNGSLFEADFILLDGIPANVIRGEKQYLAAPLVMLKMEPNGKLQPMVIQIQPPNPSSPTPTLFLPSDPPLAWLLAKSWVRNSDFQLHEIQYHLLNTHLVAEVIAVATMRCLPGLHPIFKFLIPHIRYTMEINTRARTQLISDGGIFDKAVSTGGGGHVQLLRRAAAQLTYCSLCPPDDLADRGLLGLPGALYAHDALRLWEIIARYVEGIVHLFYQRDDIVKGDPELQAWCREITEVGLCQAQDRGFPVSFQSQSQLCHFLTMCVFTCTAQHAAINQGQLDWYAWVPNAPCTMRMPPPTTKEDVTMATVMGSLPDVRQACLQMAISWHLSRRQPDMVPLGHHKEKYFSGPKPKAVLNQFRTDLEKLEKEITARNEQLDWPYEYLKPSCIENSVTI
#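 Purified human 12hLO (150 nM final) in 25 mM Hepes, 0.01% Triton X-100, pH 7.0 was preincubated 15 min at room temperature with compound. Then 40 uM arachidonic acid was added, 30 min. Hydroperoxide was read by Fe-XO absorbance ratio 573/405 nm.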
# Vif-APOBEC3F blk – inhibitors of Vif-A3F interaction | HeLa A3F-eYFP + Vif (tagged APOBEC3F with the HIV-1 protein that degrades it), YFP fluorescence increase | Potency, µM (top dose mostly 46.1 µM), without a hit: at the top dose activity, negative = active | 390,000 tested, 0.2% active | AID 602313; note: potency is the fitted concentration of half-maximal effect; % of control where 0% means no effect; nearly all actives have a fitted effect of over 65% in size
#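 HeLa cells stably expressing A3F-eYFP plus Vif, plated and incubated overnight at 37 deg C, then exposed to compounds overnight at 37 deg C. Blocked degradation read as raised yellow fluorescence (Ex 488/Em 500-530).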
# Vif-A3G inh – blocks the Vif interaction with human APOBEC3G; Potency, µM (series often up to 46.1 µM), for the others: at the top dose activity, negative = active, actives largely listed as inhibitors; Q9HC16; HeLa A3G-eYFP + Vif (tagged APOBEC3G with the HIV-1 protein that degrades it), YFP fluorescence, overnight; AID 602310; 410,000 tested, 0.076% active; note: potency is the fitted concentration of half-maximal effect; % is set by controls: 0 for no effect and ±100 for the full control effect; nearly all actives have a fitted effect of over 60% in size
#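 Read-out is eYFP fluorescence (Ex 488/Em 500-530) from Vif-expressing HeLa A3G-eYFP cells; more signal means A3G escaped Vif-mediated degradation. Cells plated overnight, compound pinned in, incubated overnight at 37 deg C.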
# GRP78 ERSR act – inducers of ER stress response in human glioma cells. U87-MG GRP78 promoter luciferase reporter, 16 h. Potency, µM, for inactives: at the top dose activation, usual class: activators. 420,000 tested, 0.02% active. AID 602332; note: potency is the fitted concentration of half-maximal effect; series mostly up to about 76 µM; % of control where 0% means no effect; nearly all actives have a fitted effect of over 35% in size
#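 Stably transfected U87-MG human glioma cells carrying a GRP78-based luminescent sensor were seeded at 1000 cells/well, pin-dosed with compounds and incubated 16 h. Luciferase reagent was then added, and end-point luminescence was read after 10 min at room temperature.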
# Numbers without * were called inactive; ? = inconclusive; . = not tested or not shown; ! = not confirmed by another sample. Unless noted, calls come from the whole dose curve; as a rule, active = well fitted curve in the direction sought with a large enough effect; inconclusive = small, poorly fitted or top-dose-only effect, or another doubt; inactive = no such curve, though single readings can be large; an effect the other way counts as inactive or inconclusive.
SMILES,TRPML1 ag,TRPML1 blocker,12-LOX inh,Vif-APOBEC3F blk,Vif-A3G inh,GRP78 ERSR act
CN1/C(=C/C(=S)NC(=O)C2CCC2)C(C)(C)c2ccccc21,-0.4,-9.4,?,?,-0.1%,-2.9%
S=c1[nH]nc(-c2cc3c(s2)-c2ccccc2CC3)o1,2.2,-17.7,39.8µM*,-14.3%,-9.9%,6.7%
CC1=C/C(=C\C=C(C#N)C#N)N(C)c2ccccc21,18.0,47.3,?,?,1.78µM*,-4.2%
Cc1cccc(N2CCN(c3ccc4cc(S(=O)(=O)N5CCC(C)CC5)ccc4n3)CC2)c1C,15.3,26.8,50.1µM*,0.6%,-2.5%,-4.7%
O=C(NN=C1CCCCCC1)NC1CCCCC1,-1.1,0.1,-3.6%,-9.4%,-1.9%,-4.3%
O=C(NC(=S)NCc1ccccc1)c1ccccc1,1.0,1.2,39.8µM*,?,-2.4%,2.1%
Cc1nnc(N2C(=O)C(O)=C(C(=O)c3ccco3)C2c2ccc(F)cc2)s1 (stereo not drawn),0.2,14.7,?,-9.8%,-2.8%,-2.4%
COc1ccc(C=NNC(=S)NC23CC4CC(CC(C4)C2)C3)cc1OC,1.6,24.3,44.7µM*,-29.5%,0.4%,8.2%
Cc1cc(C)cc(NC(=O)c2sc3nc(-c4cc5ccccc5oc4=O)[nH]c(=O)c3c2C)c1,0.4,-50.1*,5.2%,?,2.6%,-4.2%
C=CCSc1nnc(NC(=O)c2cc(=O)c3ccccc3o2)s1,.,.,-1.9%,.,.,.
COC(=O)c1ccc(COc2ccc(C(=O)OC)cc2Br)cc1,.,.,-5.5%,.,.,.
O=c1cc(CO)oc(CN2CCN(c3cccc(C(F)(F)F)c3)CC2)c1O,-0.2,9.7,1.41µM*,-1.5%,3.0%,-3.7%
CC(C)NC(=O)c1ccc(F)cc1,.,.,-17.5%,.,.,.
CCOC(=O)/C=C(\C)Sc1cc(=O)oc2ccccc12,1.9,24.1,-2.2%,-4.1%,-16.6%,-8.6%
CC(=O)Nc1ccc(C(=O)COC(=O)c2nc3nc(C)cc(C)n3n2)cc1,1.2,18.1,39.8µM*,-1.9%,1.3%,-0.3%
O=C1c2cccc3c(O)ccc(c23)C(=O)N1c1ccc(Cl)cc1,103.7*,-8.2,?,-84.6%,14.1%,-10.5%
Cc1ccc2c(c1C)NC(=O)CC(c1ccccc1O)=N2,0.3,-9.2,8.2%,11.2µM*,-3.8%,-4.2%
CC(C)(C)c1ccc(C2C(C(=O)c3ccco3)=C(O)C(=O)N2CC2CCCO2)cc1 (stereo not drawn),0.7,19.7,22.4µM*,-1.3%,0.0%,-5.2%
CC(C)(CNC(=O)CSc1nnnn1-c1ccccc1)N1CCOCC1,.,.,-28.0%,.,.,.
Cc1cccc(C(=O)NC23CC4CC(CC(C4)C2)C3)c1,.,.,25.7%,.,.,.
Cc1cccc(N=C2NC(=O)/C(=C/C=C/c3ccco3)S2)c1C,0.8,2.9,10µM*,-13.8%,?,-0.4%
CCOC(=O)c1c(C)n(S(=O)(=O)c2ccc(C)cc2)c2ccc(O)c(C(=O)O)c12,0.2,62.0,56.2µM*,-4.9%,?,-0.4%
CCN(CC)C(=S)SC/C(=N/Nc1ccc(Br)cc1)c1ccccc1,.,.,7.94µM*,.,.,.
Fc1ccccc1-c1nc(N2CCCCCC2)c2ccccc2n1,.,.,5.3%,.,.,.
Fc1ccc(/C=C/c2nccc3ccccc23)cc1,0.4,.,.,.,2.3%,-1.0%
COc1ccc(-c2n[nH]c(=S)n2C2CCCCC2)cc1,-0.7,-1.1,44.7µM*,-5.7%,1.9%,-3.7%
CSc1nnc(-c2cc3c(s2)-c2ccccc2CC3)o1,0.5,-9.0,0.0%,3.2%,-4.6%,7.2%
COc1ccc(C2NC(=S)NC3=C2CCc2ccccc23)cc1 (stereo not drawn),.,.,39.8µM*,.,.,.
CCC(C)n1c(NC(=O)c2ccccc2)c(C#N)c2nc3ccccc3nc21 (stereo not drawn),0.6,-17.2,0.0%,31.6µM*,?,-4.3%
CCCc1c(C(=O)NC(C)C)nnn1-c1ccc(C)cc1,.,.,2.0%,.,.,.
